PubChem BioAssay (NCI)
This is part of a sample that, as a whole, favours compounds with a hit. Of some 83,000 tested, about 20% had one in any assay.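 Assay: single dose, 48 h. Readout: percent growth (0 = no net growth; negative = cell death). Active: <10.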 Unmarked numbers belong to inactive results. The source made the active and inactive calls.

system: SK-MEL-28 melanoma; assay: NCI-60 one-dose screen, 48 h (100 = growth as untreated, 0 = no growth, -100 = all killed); conditions: 10 µM unless noted

Compound | growth
Fc1ccc(C2=NN(c3ccccc3)C(c3sc(N(CCCl)CCCl)nc3Cl)C2)cc1 (centres undefined) | 111%
CC[C@H](C)[C@H](NC(=O)Nc1ccccc1)C(=O)N(C)[C@H](C[C@@H](OC(C)=O)c1nc(C(=O)N[C@@H](Cc2ccccc2)C[C@H](C)C(=O)OC)cs1)C(C)C | 52.1%
c1ccc(CCN2CCCCC2Cc2ccccc2)cc1 (centres undefined) | 97.5%
CC(=O)O[C@H]1CCC2(C)C(=CCC3C2CCC2(C)/C(=N/OC(=O)c4ccc(N(CCCl)CCCl)cc4)CCC32)C1 (some centres undefined) | 81.8%
O=C(N/N=C/c1ccc(N(CCCl)CCCl)cc1)c1cc(=O)[nH]c(=O)[nH]1 | 116%
O=[As]c1ccc(C(=O)c2ccc(Oc3ccccc3)cc2)cc1 (centres undefined) | -96.3% (active)
O=[N+]([O-])c1cc([N+](=O)[O-])c(Cl)c(Cl)c1Cl | 65.9%
Cc1cc(NC(=O)NCCOc2ccc(N3C(N)=NC(N)=NC3(C)C)cc2Cl)ccc1S(=O)(=O)F | 51.8%
COc1ccc2c(c1)NC1=C(C(=O)OC1)C2c1cc(OC)c(OC)c(OC)c1 (centres undefined) | 66.2%
C=CCc1ccc(OC(=O)Cc2ccccc2)c(OC)c1 | 106%
C[C@]12CCc3sc(-c4ccc(Cl)cc4)nc3C1=CC[C@@H]1[C@@H]2CC[C@]2(C)C(=O)CC[C@@H]12 | 63.1%
C=CCC1(CC)C(=O)NC(=S)NC1=O | 116%
NC(Cc1ccc2c(c1)OCO2)c1ccc2c(c1)OCO2 (centres undefined) | 101%
O=C(CF)N(O)c1ccc(/C=C/c2ccccc2)cc1 | 99.9%
COc1ccc(/C=C(/C(=O)N2CCCC2)c2cc(OC)c(OC)c(OC)c2)cc1N | 60.9%
Nc1nc(N)c(-c2ccc(Cl)c(Cl)c2)c(/C=C/c2ccc(S(=O)(=O)F)cc2)n1 | 98.1%
Nc1c(Br)cc([N+](=O)[O-])cc1[N+](=O)[O-] | 116%
Oc1ccc(O)c2c1C1(Cl)C(Cl)=C(Cl)C2(Cl)C1(Cl)Cl | 67.9%
CN(C)P1(N(C)C)=NP(N(C)C)(N(C)C)=NP(N(C)C)(N(C)C)=N1 | 107%
CCCCNCCc1ccccn1 | 104%

Compound | growth
CNC(=O)Oc1cccc(OC)c1 | 111%
C=C=[CH][Sn]([c]1ccccc1)([c]1ccccc1)[c]1ccccc1 | -56.8% (active)
NC(=O)SCC(=O)Nc1ccc([As](=O)(O)O)cc1 | 101%
C[C@]12CC[C@H]3[C@@H](C[C@@H]4N=C(c5ccc(O)cc5)S[C@@]45C[C@H](O)CC[C@]35C)[C@@H]1CC[C@@H]2O | 53.3%
CC1(C)N=C(N)N=C(N)N1c1ccc(CCCCc2ccc(S(=O)(=O)F)cc2)cc1 | 47.7%
Nc1c(Br)cc2c3c(cccc13)-c1ccccc1-2 | 99.7%
COc1cc2c(cc1OC)CN(C)C(C)C2 (centres undefined) | 106%
CC(C)C1c2ccc(O)cc2Oc2nc(N)c(C#N)c(N)c21 (centres undefined) | 117%
c1ccc2nc(OCCN3CC3)ccc2c1 | 111%
CC1(C)N=C(N)N=C(N)N1c1ccc(CNC(=O)Nc2ccc(S(=O)(=O)F)c(Cl)c2)c(Cl)c1 | 48.6%
c1ccc(-c2ccc3ccccc3[o+]2)cc1 | 111%
CSc1ccccc1NP1(=O)OCC(C)([N+](=O)[O-])CO1 (centres undefined) | 98.6%
CC1COC(=O)C1 (centres undefined) | 103%
C[CH2][Pb]([CH2]C)([CH2]C)[O]C(=O)COc1ccccc1 | 28.3%
COc1ccc(/C=C\c2cc(OC)c(OC)c(OC)c2)cc1N/C=C\C(=O)c1c[nH]c2ccccc12 | 33.8%
CCCC(C)(C)c1ccc2c(c1)OC(C)(C)[C@@H]1CC=C(C)C[C@@H]21 | 112%
OC1(c2ccc(Cl)cc2Cl)c2ccccc2C2=NCCN21 (centres undefined) | 111%
CC1(CF)NC(=O)NC1=O (centres undefined) | 111%
O=C(Nc1ccc(S(=O)(=O)F)cc1)Oc1ccccc1 | 99.2%
